# SNCA expr inh: Primary qHTS assay for inhibitors of alpha-synuclein gene (SNCA) expression; HEK-293 SNCA-luciferase knock-in, luminescence, 24 h; Potency, µM (titrated, usually from 57.2 µM), for the others: at the highest dose activity change, negative = inhibition, hits mostly inhibitors; actives 0.17% (n = 140,000);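 also: potency is read from the fitted curve at half-maximal effect; plate controls were DMSO cells for no effect and cell-free wells for full effect; nearly all actives have a fitted effect of over 45% in size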
# GPT2 inh: Primary qHTS assay for inhibitors of Glutamate pyruvate transaminase 2 (GPT2). Alanine aminotransferase 2 (Homo sapiens), Q8TD30. Recombinant GPT2, coupled pyruvate oxidase/HRP Amplex Red fluorescence. Potency, µM (titrated, usually from 57.7 µM), for the others: at the top dose activity change, negative = inhibition, hits mostly inhibitors. actives 0.25% (n = 100,000). AID 1671188, 2021; also: potency is read from the fitted curve at half-maximal effect; nearly all actives have a fitted effect of over 60% in size
# Target sequence (Q8TD30 whole entry, looked up): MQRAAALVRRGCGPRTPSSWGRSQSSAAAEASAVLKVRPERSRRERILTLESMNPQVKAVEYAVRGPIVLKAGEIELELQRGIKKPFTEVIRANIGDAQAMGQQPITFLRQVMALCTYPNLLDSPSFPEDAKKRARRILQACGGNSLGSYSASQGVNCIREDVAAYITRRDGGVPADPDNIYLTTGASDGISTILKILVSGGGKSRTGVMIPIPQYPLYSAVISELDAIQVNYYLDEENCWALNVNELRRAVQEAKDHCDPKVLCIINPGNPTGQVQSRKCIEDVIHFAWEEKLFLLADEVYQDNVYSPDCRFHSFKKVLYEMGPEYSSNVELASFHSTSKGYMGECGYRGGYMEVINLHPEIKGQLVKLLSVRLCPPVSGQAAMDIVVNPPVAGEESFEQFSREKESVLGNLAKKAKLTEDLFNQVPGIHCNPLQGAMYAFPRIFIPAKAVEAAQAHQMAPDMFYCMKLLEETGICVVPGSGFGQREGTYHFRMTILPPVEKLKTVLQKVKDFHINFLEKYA
#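 GPT2 10ng/uL, a-KG 250uM, L-Ala 2mM, HEPES pH7.5 + 0.0001% Tween; 30 min RT. Then Amplex mix (PO/HRP/ThPP), 30 min RT dark, fluorescence. AOA 50uM used as positive control.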
# SNCA viab count: GF-AFC viability counterscreen for inhibitors of alpha-synuclein gene (SNCA) expression; HEK-293-SNCA-luc viability, GF-AFC fluorescence, 24 h; Potency, µM (doses to about 57.1 µM), for inactives: top-dose activity change, negative = cytotoxicity, usual class: cytotoxic; actives 0.12% (n = 150,000); AID 1671193, 2021;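 also: potency is read from the fitted curve at half-maximal effect; 0% = DMSO-treated cells and -100% = medium-only wells without cells; nearly all actives have a fitted effect of over 30% in size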
#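 HEK-293-SNCA-luc cells (1500/well) plated 24 h, then exposed 24 h to a dilution series; GF-AFC added 30 min at 37C, fluorescence 405/540 nm; normalised to medium-only and DMSO wells, Hill fit.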
# IP6K1 inh: Primary qHTS assay for small molecule inhibitors of Inositol hexaphosphate kinase 1 (IP6K1). Inositol hexakisphosphate kinase 1 (Homo sapiens), Q92551. IP6K1 kinase, ADP-Glo luminescence, 2 h; hits give low values. activity change, % (series mostly up to about 58 µM). actives 0.81% (n = 140,000). AID 1645851, 2021; in the data active = activity change below about -25%
#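 ADP-Glo luminescence measures ADP made by human IP6K1 during a 2 h RT reaction with ATP/IP6 (mix at 1.3 mM/130 uM); top library doses 57.5 and 19.1 uM final.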
# IP6K1 inh cnf: Confirmatory qHTS assay for small molecule inhibitors of Inositol hexaphosphate kinase 1 (IP6K1) | shares compounds with IP6K1 inh | Potency, µM (doses to about 49 µM), without a hit: top-dose activity change, negative = inhibition, actives largely listed as inhibitors | recombinant IP6K1 kinase, ADP-Glo luminescence, 2 h | actives 13% (n = 1,200); also: potency is read from the fitted curve at half-maximal effect; nearly all actives have a fitted effect of over 65% in size
# * hit, by the source's call; i = inactive; ? = inconclusive; nt = no result given; ! = a repeat was not active; [ ] = another dose, or the depositor's remark. Sampled rows, rich in hits. Any-hit rate of the full collection: about 1.1%. Unless noted, calls follow the shape of the dose curve; as a rule, active = well fitted curve in the direction sought with a large enough effect; inconclusive = small, poorly fitted or top-dose-only effect, or another doubt; inactive = no such curve, though single readings can be large; an effect the other way counts as inactive or inconclusive. Unless noted, % is scaled to controls: 0 for no effect and ±100 for the full control effect.
SMILES,SNCA expr inh,GPT2 inh,SNCA viab count,IP6K1 inh,IP6K1 inh cnf
CCN(CC)S(=O)(=O)c1ccc(-c2csc(=Nc3cccc(C(F)(F)F)c3)n2Cc2ccc3c(c2)OCO3)cc1,-1%,nt,7%,-4,nt
COc1cc2nc(-c3cc(F)ccc3O)nc(N[C@@H]3CNC[C@H]3C(C)(C)O)c2cc1OC,nt,i,?,-62*,3.3µM*
Cc1ccc(OCCCCn2cnc3ccccc32)cc1,14%,nt,8%,-33*,?
Cc1cc(C)cc(NC(=O)CSc2nc3c(cnn3-c3ccc(F)cc3)c(=O)[nH]2)c1,-15%,nt,-6%,-3,nt
Cc1ccc2c(CN3CCN(Cc4ccccc4Cl)CC3)cc(=O)oc2c1,-5%,nt,1%,-16,nt
CSc1ccc(CCNC(=O)c2cnc3c(C)cccn3c2=O)cc1,31%,nt,13%,-29*,-21%
CN1C[C@H](NCc2ccc(F)cc2)CCC[C@@H](C(=O)NC2CC2)CC1=O,5%[87.6 µM],4%[88.5 µM],6%[87.6 µM],-26*,?
COc1cccc(NC(=O)c2nnn(Cc3ccc(OC)c(Br)c3)c2N)c1,43%,nt,3%,-27*,?
CC(=O)Nc1ccc(NC(=O)c2cc(=O)c3ccccc3o2)cc1,?,nt,-7%,0,nt
Cc1cccc(NC(=O)c2oc3c(c2C)-c2[nH]ncc2CC3)c1C,242%,nt,1%,-12,nt
COC(=O)c1ccc2nc(CO[C@H]3CN(Cc4cccc(C#N)c4)C[C@H]3F)[nH]c2c1,5%[87.6 µM],1%[88.5 µM],11%[87.6 µM],6,nt
COc1cc(O)c2c(c1)/C=C/C[C@H](O)[C@H](O)C(=O)/C=C\C[C@H](C)OC2=O,nt,i,24µM*,-30*,?
O=C(Oc1ccccc1F)c1nc(SCc2ccccc2F)ncc1Cl,6%,nt,9%,-33*,-19%
Cc1ccc(-c2ncc(C(=O)N3CCC(Nc4ncccn4)CC3)c(=O)[nH]2)cc1,-19%,0%,17%,5,nt
CC(C)c1cc(-c2n[nH]c(=O)n2-c2ccc3c(ccn3C)c2)c(O)cc1O,?,-5%,-25%,-43*,9.2µM*
Cc1noc(/C=C/c2ccccc2F)c1S(=O)(=O)N1CCC(C(=O)NCC(C)c2ccccc2)CC1 (stereo unspecified),-20%,nt,4%,1,nt
COc1cccc(N2CCN(C(=O)CCC[C@H]3NC[C@@H]4C[C@H]3CN(Cc3ccccc3)C4)CC2)c1,-9%,?,3%,-26*,1%
Cc1nn2c(c1-c1ccccc1-c1ccccc1)N(Cc1ccccc1)CCC2,?,0%[88.5 µM],?,-2,nt
COc1ccc(NC(=O)Cn2nnc(C(=O)Nc3ccc(C)c(F)c3)c2N)cc1Cl,22%,nt,-8%,21,nt
COc1cccc(-c2cnc3[nH]cc(CC(N)=O)c3c2)c1,0%[87.6 µM],i,4%[87.6 µM],-44*,?
Cc1ccc(OCC(=O)Nc2ccccc2OCc2cc(=O)n3ccccc3n2)cc1C,29%,nt,10%,-27*,-4%
Cc1ccc(NC(=O)CCCn2nc(C)c3c(C)n(-c4ccccc4)nc3c2=O)cc1Cl,38%,nt,10%,20,nt
O=c1c(S(=O)(=O)c2cccc(Cl)c2)cn(Cc2ccccc2)c2cc(N3CCOCC3)c(F)cc12,-2%,nt,8%,-8,nt
CC(C)Oc1cccc(-c2nnc(CCC(=O)NCCc3cccs3)c(=O)[nH]2)c1,0%,i,9%,-27*,?
COc1cccc(-c2nc3cc4c(cc3cc2CN2CCCOCC2)OCO4)c1OC,-1%,3%[11.5 µM],-8%,-35*,-19%
SMILES,SNCA expr inh,GPT2 inh,SNCA viab count,IP6K1 inh,IP6K1 inh cnf
C[C@@H]1CCN(C(=O)CC#N)C[C@@H]1N(C)c1ncnc2[nH]ccc12,nt,nt,nt,nt,4%
COc1cc(N2C(=O)CSC23C(=O)N(C)c2ccccc23)cc(OC)c1OC (stereo unspecified),2%,nt,-1%,6,nt
CC(C)N(CCC(=O)c1ccc2ccccc2c1)Cc1ccccc1,8%,?,?,-12,9.2µM*
Cc1ccc(C(=O)NC2CCN(c3ccc4nnc(-c5ccccc5)n4n3)C2)cc1 (stereo unspecified),nt,nt,nt,3,nt
Cc1cc(C)c(Nc2ncnc3c2cnn3C)c(C)c1,-3%,nt,4%,-1,nt
O=C(O)C(S)C(S)C(=O)O (stereo unspecified),-12%[25.6 µM],i,-9%[23.9 µM],15,nt
COc1ccccc1Nc1c2c(nc3ccc(NC(=O)c4cccc(OC)c4OC)cc13)CCCC2,?,nt,16µM*,7,nt
CC(C(=O)NCc1ccccc1)n1ccc2cc(S(=O)(=O)N3CCCC3)ccc21 (stereo unspecified),9%,nt,-16%,-27*,-16%
O=C(NCc1ccc2c(c1)CCN2C(=O)c1ccncc1)c1ccccc1F,10%,nt,6%,-30*,-23%
CN1CCc2cc(O)c(O)cc2C(c2ccccc2)C1 (stereo unspecified),-13%,?,-7%,nt,nt
O=Nc1c(-c2c(O)[nH]c3cc(Br)ccc23)[nH]c2ccccc12,-5%,-4%,25µM*!,nt,3.7µM*
O=C(C1C2C(=O)N(Cc3ccc(F)cc3)C[C@@]23C=C[C@@H]1O3)N1CCSCC1 (stereo partly specified),0%,2%,-10%,-12,nt
Cc1ccc(-c2ccc(CCC(=O)O)n2-c2ccc(C)c(Cl)c2)cc1,49%,nt,4%,-23,nt
Fc1cccc(CN2CC[C@@H]3CN(Cc4ccccc4)[C@@H]3C2)c1,-7%,i,0%,11,nt
COc1ccc(CCNC(=O)Cc2c(C)c3c(cc(C)c4c(C)c(C)oc43)oc2=O)cc1OC,23%,nt,6%,-16,nt
C=Cc1ccc(Cn2c(C(=O)O)c(CNCCc3ccco3)c3ccc(C)cc32)cc1,-27%,nt,?,-29*,1%
Cc1noc2nc(C(C)C)cc(C(=O)NC3CCCc4c3[nH]c3ccccc43)c12 (stereo unspecified),4%,i,10%,-7,nt
Cc1ccc(C(=O)Nc2ccc3oc(-c4cccnc4)nc3c2)c(Cl)c1,20%,nt,-1%,-30*,?
Cn1cccc1C(=O)N[C@H]1C[C@@H](C(=O)O)N(C(=O)CCC(=O)N2C[C@@H](NC(=O)c3cccs3)C[C@H]2C(=O)O)C1,-1%,-1%,3%,0,nt
COc1cccc(CNC(=O)c2cn3cc(-c4ccccc4)sc3n2)c1,38%,-20%,4%,-7,nt
